Laboratory results from PubChem BioAssay (NCI).
Compounds without any hit were thinned out: in the full panel of roughly 83,000, 20% have a hit.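 Cells were grown in 96-well plates and exposed to the test compound at a single concentration for 48 hours; results are reported as percent growth, with values below 10 considered active.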 A number with no mark means an inactive call. The source made the active and inactive calls.

system: MDA-MB-468 breast; test: NCI-60 one-dose screen, 48 h (100 = growth as untreated, 0 = no growth, -100 = all killed); conditions: 10 µM unless noted

SMILES	growth
CN(C)c1ccc(-c2ccc(-c3ccc(C(=N)N)c(F)c3)s2)cc1	-83.6% (active)
CC(C)(C)CC(C)(C)Nc1c(-c2ccc(-c3ccccc3)cc2)nc2cnccn12	109%
c1ccc(-c2oc3ccccc3c2-c2ccccc2)cc1	97.9%
Nc1c(C(=O)Nc2cccc3c2OCCO3)sc2nc3c(cc12)C(=O)CCC3	18.7%
Cc1ccccc1Nc1cc(O)c2c(=O)cc(-c3ccccc3)oc2c1	-2.12% (active)
CC(C)C1=NOC(=O)C1=Cc1cn(-c2ccccc2)nc1-c1cccc([N+](=O)[O-])c1	86.6%
Cc1cccnc1NC1OC(=O)c2ccccc21 (stereo not given)	103%
Cc1ccc(C)c(CN(C)C)c1O	97.7%
CC(C)c1ccc2c(c1)CC[C@H]1[C@](C)(C(=O)OCC#CCN3CCCC3)CCC[C@]21C	52.4%
CN(C)c1ccc(/C=c2\sc3nc4ccccc4n3c2=O)cc1	78.4%
Oc1ccc(OCCOc2ccc(O)cc2)cc1	94.6%
O=C(O)C(c1ccccc1)C(O)c1ccccc1 (stereo not given)	101%
O=C(NNc1nc2cc(F)c(F)cc2n2c(CN3CC4CNCC4C3)ccc12)c1cnccn1 (stereo not given)	-4.58% (active)
CCCCCCCCNC(=O)[C@@H](N)CSCOC(C)=O	89.8%
NC(=NCCCOc1ccc(Cl)cc1)Nc1ccc(Cl)cc1	-14.9% (active)
CN(CCCCCCCCNc1ccnc2ccccc12)Cc1ccc(-c2ccc(-c3ccc(C#N)cc3)s2)cc1	-50.4% (active)
Cc1cc(C)c(S(=O)O)c(C)c1	106%
COC(=O)Nc1nc2ccc(S(=O)c3ccccc3)cc2[nH]1 (stereo not given)	33.8%
O=Nc1ccc(NC(=O)Nc2ccc([N+](=O)[O-])cc2)cc1	96%
CCCN1CC(c2ccc(OC)c(OC)c2)=C(c2cn(C(=O)OCC)c3ccccc23)C1=O	6.47% (active)

SMILES	growth
CNC(=O)Cc1nc(-c2cccc(NS(=O)(=O)c3c(F)cccc3F)c2F)c(-c2ccnc(Nc3ccccc3)n2)s1	104%
Cc1cc2cn3c4ccc(O)cc4[nH]c(=O)c3c2cc1C	-28.2% (active)
C=C1C(=O)O[C@H]2[C@H]1CC/C(COC(=O)c1ccc3ccccc3c1)=C\CC[C@@]1(C)O[C@@H]21	-57.9% (active)
O=C(Nc1ccsc1C(=O)NC1CCCCC1)c1ccc(F)cc1	101%
COc1ccc(C(c2cc(OC)c(OC)c(OC)c2)n2ccnc2)cc1O (stereo not given)	15.6%
CCCCN(CCCC)CCc1c(C)cc(C)c(CCN(CCCC)CCCC)c1O	0.281% (active)
C#C[C@]1(O)CC[C@H]2[C@@H]3CC=C4c5sc(Nc6ccccc6)nc5CC[C@]4(C)[C@H]3CC[C@@]21C	7.27% (active)
Cc1ccc(-c2[nH][nH]c(=O)c2-c2nc3ccccc3s2)cc1	98.1%
COc1ccc(-c2nc(N/N=C/c3cccc(Br)c3)nc(N3CCOCC3)c2C#N)cc1	73.4%
NC(=O)NO	109%
O=C1c2cc3c(cc2-c2c1c1ccc(F)cc1c(=O)n2C[C@H](O)[C@@H](O)[C@H](O)CO)OCO3	-45.2% (active)
COc1cc2ncnc(-n3ncc4cc(NC(=O)Nc5ccc(Cl)c(Cl)c5)ccc43)c2cc1OC	-70.5% (active)
O=C(NC1CCCC1)c1ccc(N2CCC(NCc3cccc(C(F)(F)F)c3)CC2)cc1	77.7%
O=C(O)C1CCC(=O)N1C(=O)OCc1ccccc1 (stereo not given)	106%
CN(C)c1ccc(-c2c(C#N)c(N)nn2C(=O)c2ccc(NC(=O)c3ccccn3)cc2)cc1	119%
O=C(CCCSc1nc(-c2ccc(Cl)cc2)cc(-c2ccc(Cl)cc2)n1)NO	-49.5% (active)
O=C(CCl)N1CCN(C/C=C/c2ccccc2)CC1	81%
COc1ccc2c(c1)nc(N)c1c3cc(C)c(C)cc3cn21	48.3%
O=C(NC1CCCCC1)c1ccc(Nc2ncnc3c2cnn3-c2ccccc2)cc1	76.1%
Cc1nc2ccc(Nc3nc(Cl)nc(N4CCOCC4)n3)cc2n1Cc1ccccc1	62.2%
